PNC inhibitor: High Content Assay for Compounds that inhibit the Assembly of the Perinucleolar Compartment | activity change (PNC), negative = inhibition, % at 10 µM | PC3M PTB-GFP, PNC prevalence imaging, 16 h; hits give low values | AID 2417, 2010 | 140,000 compounds, 3.1% hits;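 active = readout at or below -70, meaning at least 70% loss of cells showing the perinucleolar compartment, a nuclear body marking cancer cells; inconclusive = readout between -30 and a set limit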;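 note: plate controls were DMSO wells for no effect and camptothecin positive control wells for full effect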
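Compounds are pinned in duplicate onto adhered PC3M cells stably expressing GFP-tagged PTB and incubated 16 h at 37 C. Cells are then fixed, nuclei stained with Hoechst, and PNC-positive cells counted.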
ALDH1A1 inh: qHTS Assay for Inhibitors of Aldehyde Dehydrogenase 1 (ALDH1A1) | Purified ALDH1A1, NADH fluorescence, propionaldehyde substrate | Potency, µM (titrated, usually from 75.3 µM), without a hit: at the highest dose activity, negative = inhibition, actives largely listed as inhibitors | 220,000 compounds, 7.3% hits | AID 1030, 2008;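 note: potency is the fitted concentration of half-maximal effect; plate controls were no enzyme wells and a reference inhibitor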
HPGD inh: qHTS Assay for Inhibitors of HPGD (15-Hydroxyprostaglandin Dehydrogenase); 15-hydroxyprostaglandin dehydrogenase [NAD(+)] (Homo sapiens), P15428; purified HPGD, NADH fluorescence kinetic, PGE2 substrate; Potency, µM, for inactives: at the top dose activity change, negative = inhibition, hits mostly inhibitors; 150,000 compounds, 4.3% hits; AID 894, 2007; note: potency is the fitted concentration of half-maximal effect
Target sequence (P15428 whole entry, looked up): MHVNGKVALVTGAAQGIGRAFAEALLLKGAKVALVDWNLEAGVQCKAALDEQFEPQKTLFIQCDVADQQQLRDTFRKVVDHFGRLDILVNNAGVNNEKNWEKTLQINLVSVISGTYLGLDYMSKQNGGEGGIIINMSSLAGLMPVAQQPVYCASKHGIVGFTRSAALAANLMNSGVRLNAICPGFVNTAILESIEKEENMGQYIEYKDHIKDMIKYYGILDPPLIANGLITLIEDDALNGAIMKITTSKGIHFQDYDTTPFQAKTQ
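20 nM HPGD preincubated 15 min at room temperature with compound in 50 mM Tris-HCl pH 8, 0.01% Tween 20. Started with 1 mM NAD+ and 30 uM prostaglandin E2; NADH fluorescence (360/450 nm) read 5 times over 30-s intervals, last minus first.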
* hit, by the source's call; [ ] = remark or other dose. A selection: hits, their analogues and other compounds. The true share with any hit is near 11%. Unless noted, calls come from the whole dose curve; as a rule, active = well fitted inhibition curve with a large enough effect (not every such curve was filed as active); inconclusive = small, poorly fitted or top-dose-only effect, or another doubt; inactive = no such curve, though single readings can be large or run the other way. Unless noted, % is set by controls: 0 for no effect and ±100 for the full control effect.

For COc1ccc(OC)c(C2C(C#N)=C(N)Oc3cc(C)n(Cc4ccccn4)c(=O)c32)c1 (configuration not stated) the results were PNC inhibitor 20.2, ALDH1A1 inh -1.0% and HPGD inh -5.8%.
`Cc1c(NC(=O)C(C)OC(=O)c2cc(-c3cccc4ccccc34)nc3ccccc23)c(=O)n(-c2ccccc2)n1C` (configuration not stated) gave PNC inhibitor -28.3, ALDH1A1 inh inconclusive and HPGD inh inconclusive.
Screening CCN(CC)c1ccc(/C=C2\CCC(/C=N/NC(=O)c3ccc(=O)n(C)c3)=C2N2CCOCC2)cc1 returned PNC inhibitor inconclusive, ALDH1A1 inh inconclusive and HPGD inh -13.2%.
CCCCCCn1c(CN2CCN(C(=O)c3ccco3)CC2)nc2c1c(=O)n(C)c(=O)n2C was read as PNC inhibitor -121.7*, ALDH1A1 inh 1.26µM* and HPGD inh -17.0%.
CC#N was read as ALDH1A1 inh -0.5% and HPGD inh -9.0%.
`N#CC1=C(N)N=C(SCc2cccc3ccccc23)C(C(N)=O)C12CCCCC2` (configuration not stated) gave PNC inhibitor -2.9, ALDH1A1 inh inconclusive and HPGD inh -13.9%.
C/C(NC1CCCC1)=C(/C#N)C(N)=O was read as PNC inhibitor 12.4, ALDH1A1 inh 10.4% and HPGD inh -21.2%.
CCN(CC)c1ccc(/C=C2/SC(=O)N(C(C)C)C2=O)o1 was read as PNC inhibitor inconclusive, ALDH1A1 inh 2.51µM* and HPGD inh -20.2%.
`CC1(C)NC(=O)N(CC(O)CN2CCCCC2)C1=O` (configuration not stated) gave PNC inhibitor -93.8*, ALDH1A1 inh -2.4% and HPGD inh 1.8%.
Screening COc1ccc(CSCCc2n[nH]c(=S)n2-c2ccccc2)cc1C returned ALDH1A1 inh 0.0%.
Screening CC1CCN(C(=S)c2cn(Cc3cccc(F)c3)c3ccccc23)CC1 returned PNC inhibitor -13.3, ALDH1A1 inh inconclusive and HPGD inh -6.4%.
NC1(C(=O)NC2(C(=O)O)CCCC2)CCCC1 was read as ALDH1A1 inh 10.9%[13.5 µM] and HPGD inh -1.1%.
Cc1ccc(NC(=O)c2cc(N3C(=O)C=CC3=O)ccc2N2CCOCC2)cc1 was read as ALDH1A1 inh 0.355µM*.
For O=C(Nc1ccccc1Cl)c1cc(S(=O)(=O)N2CCCC(C(=O)O)C2)ccc1F (configuration not stated) the results were PNC inhibitor inconclusive, ALDH1A1 inh 22.4µM* and HPGD inh -23.4%.
For CC(C)c1nc2oc3c(NCC4CCCO4)ncnc3c2c2c1CCC2 (configuration not stated) the results were PNC inhibitor -97.9*, ALDH1A1 inh inconclusive and HPGD inh inconclusive.
For O=C(NNC(=O)c1cccc(S(=O)(=O)N2CCc3ccccc32)c1)c1ccccc1 the results were ALDH1A1 inh -2.5%.
For Cc1ccc(S(=O)(=O)n2c3ccccc3c3nnc(C(=O)c4ccccc4)nc32)cc1 the results were ALDH1A1 inh -7.3%[13.5 µM].
O=C(N/C(=C\c1cccc([N+](=O)[O-])c1)C(=O)N1CCCCC1)c1cccs1 was read as PNC inhibitor -4.7, ALDH1A1 inh 20µM* and HPGD inh -4.5%.
`Fc1cccc(F)c1/C=N/NC(=S)Nc1cccnc1` gave ALDH1A1 inh -2.1%.
Cc1ccc(SC(C)C(=O)NCc2ccncc2)cc1 (configuration not stated) was read as ALDH1A1 inh -3.1%.
For COc1ccc(C(CCN(Cc2ccc(OC)c(OC)c2)C(C)=O)c2ccccc2)cc1 (configuration not stated) the results were PNC inhibitor 30.1 and ALDH1A1 inh inconclusive.
COC(=O)CSc1nc2ccccn2c(=O)c1C=O was read as ALDH1A1 inh -7.5%.
COc1ccccc1C(=O)CSc1n[nH]c(N)n1 was read as PNC inhibitor -26.0, ALDH1A1 inh 11.2µM* and HPGD inh -22.6%.
For CCOc1ccc(NC(=O)c2ccccc2O)cc1 the results were PNC inhibitor -104.5*, ALDH1A1 inh -0.5% and HPGD inh -13.1%.
`Cc1nonc1C1CCCN1C(=O)c1cc(COc2ccc(F)cc2F)on1` (configuration not stated) gave ALDH1A1 inh 2.2%.
For Nc1cc(Br)c(N)c(Br)c1 the results were PNC inhibitor -93.3*, ALDH1A1 inh -0.3% and HPGD inh -0.7%.
Cc1ccc(C(=O)OCC(=O)NCCN2C(=O)CSC2=O)cc1 was read as PNC inhibitor inconclusive, ALDH1A1 inh -4.1% and HPGD inh -2.8%.
`Cc1cc(C(=O)NC2Cc3ccccc3C2)c(C)o1` gave ALDH1A1 inh -7.1%.
`Cc1csc(C2=C(O)CN(c3ccc4c(c3)OCCOCCOCCOCCO4)C2=N)n1` gave PNC inhibitor -2.5, ALDH1A1 inh 9.5% and HPGD inh -5.9%.
Screening O=[N+]([O-])c1ccc(NC(=S)N2CCc3ccccc3C2)cc1 returned PNC inhibitor 29.5, ALDH1A1 inh inconclusive and HPGD inh -6.4%.
For CN(/N=C/c1ccncc1)c1cnc2ccccc2n1 the results were ALDH1A1 inh 0.6%.
For O=C(CNC(=O)c1ccco1)Nc1ccc(F)cc1 the results were ALDH1A1 inh 6.2%.
For C[N+]1(CCC[N+]2(C)C[C@H]3[C@H](C2)[C@H]2C=C[C@@H]3CC2)CCOCC1 (some centres not stated) the results were ALDH1A1 inh 7.1%[13.5 µM] and HPGD inh 3.16µM*.
`COCc1cc(C)nc(OC)c1C(N)=O` gave ALDH1A1 inh 0.6%.
For COC(=O)[C@@]1(Cc2ccccc2)[C@H]2c3cc(C(=O)N(C)C)n(Cc4cc(C)n(C)n4)c3C[C@H]2CN1C(=O)c1ccccc1 the results were ALDH1A1 inh -0.1% and HPGD inh -11.9%.
CN(Cc1ccccc1)C(=O)CSc1nc2ccccc2c(=O)n1Cc1ccco1 was read as PNC inhibitor inconclusive, ALDH1A1 inh 7.94µM* and HPGD inh -26.4%.
`O=C(O)c1ccc(N=Cc2nc(-c3ccco3)oc2O)cc1` gave ALDH1A1 inh 15.5%.
`COc1ccccc1CNC(=O)c1ccc(-c2ccccc2C(F)(F)F)o1` gave PNC inhibitor inconclusive, ALDH1A1 inh -12.9% and HPGD inh -11.8%.
For Cc1c(NC(=O)C2CCCO2)cccc1[N+](=O)[O-] (configuration not stated) the results were PNC inhibitor -85.1*, ALDH1A1 inh -0.4% and HPGD inh -3.2%.
For CCOC(=O)c1c(OCCO)nn(-c2ccccc2)c1N the results were ALDH1A1 inh -2.1%.
Screening COc1ccc(NC(=O)Cn2cnc3c(cnn3C(C)(C)C)c2=O)cc1OC returned ALDH1A1 inh -9.5%.

Compound activity (PubChem BioAssay)
